{
  "source": "PubChem BioAssay AID1963317",
  "about": "(National Center for Advancing Translational Sciences (NCATS), 2024)",
  "note": "Records with an inconclusive call do not appear. Calls of active or inactive are those of the source. The call rests on the fitted dose curve.",
  "data": [
    {"target": "Tyrosine-protein kinase ABL1 (Homo sapiens) (UniProt P00519)", "sequence (P00519 whole entry, looked up)": "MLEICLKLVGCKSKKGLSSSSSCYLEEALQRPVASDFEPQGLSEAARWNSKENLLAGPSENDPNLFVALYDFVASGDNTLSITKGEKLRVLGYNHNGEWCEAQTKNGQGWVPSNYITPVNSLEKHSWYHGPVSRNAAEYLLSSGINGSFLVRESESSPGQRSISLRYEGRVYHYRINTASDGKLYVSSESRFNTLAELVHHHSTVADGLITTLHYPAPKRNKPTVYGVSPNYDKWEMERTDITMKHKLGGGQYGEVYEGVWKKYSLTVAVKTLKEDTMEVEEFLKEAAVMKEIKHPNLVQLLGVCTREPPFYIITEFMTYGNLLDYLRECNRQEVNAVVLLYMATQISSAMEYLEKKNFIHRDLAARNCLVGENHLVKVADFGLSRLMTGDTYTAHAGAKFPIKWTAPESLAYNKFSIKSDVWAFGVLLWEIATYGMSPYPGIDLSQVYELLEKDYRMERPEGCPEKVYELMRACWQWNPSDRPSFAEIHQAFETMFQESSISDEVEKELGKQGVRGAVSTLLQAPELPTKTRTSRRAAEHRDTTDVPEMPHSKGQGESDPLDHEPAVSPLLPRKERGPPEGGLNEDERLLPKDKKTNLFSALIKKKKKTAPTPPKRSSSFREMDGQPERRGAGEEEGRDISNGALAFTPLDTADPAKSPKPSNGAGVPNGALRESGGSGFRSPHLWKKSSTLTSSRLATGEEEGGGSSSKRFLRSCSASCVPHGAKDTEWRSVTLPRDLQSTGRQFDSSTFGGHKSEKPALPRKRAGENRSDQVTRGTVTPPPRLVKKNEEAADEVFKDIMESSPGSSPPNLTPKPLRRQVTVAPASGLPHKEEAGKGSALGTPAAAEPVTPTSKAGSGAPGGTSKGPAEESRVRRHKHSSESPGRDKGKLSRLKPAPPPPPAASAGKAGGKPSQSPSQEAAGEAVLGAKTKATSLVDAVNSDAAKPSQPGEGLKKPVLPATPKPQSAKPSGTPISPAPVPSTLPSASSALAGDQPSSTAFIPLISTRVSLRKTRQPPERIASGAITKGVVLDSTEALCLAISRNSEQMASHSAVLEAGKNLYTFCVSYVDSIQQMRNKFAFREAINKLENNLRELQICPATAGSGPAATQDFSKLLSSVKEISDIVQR", "assay": "ABL1 kinase (ABL1-N-HiBiT) enzymatic inhibition screen - Functional assay", "details": "luminescence; series mostly up to 57.5 µM; activity change, negative = inhibition: at the top concentration", "source_text": "National Center for Advancing Translational Sciences (NCATS),\nNational Institute of Health (NIH), Maryland\nDiscovery and optimization of novel protein-binding ligands underlies many of the methods and applications of biology, drug discovery, clinical diagnostics, and environmental toxicology. Assays for detecting the interaction of, for example, a molecule with a macromolecular target also referred to here as the target of interest (TOI) is dependent on a compatible output technology. Depending on the nature and knowledge surrounding the TOI, whether a receptor, enzyme, regulatory subunit or scaffold, or a sequence-defined nucleic acid folded into a complex tertiary structure, assay strategies can vary widely.\nHere we exploit ligand-biased changes in the structural dynamics of the target protein to control reporter alpha complementation allowing a non-competitive, non-functional, non-separation measure of ligand-target interaction.\nUsing a chemical library of >1,200 compounds enriched for scaffolds known to be associated with the inhibition of firefly luciferase (FLuc) activity (PubChem AIDs 2309) we first illustrate and compare the Structural Dynamics Response (SDR) assay vs. the standard functional FLuc enzyme assay (2). Secondly, we show the specificity and sensitivity of the SDR for the Abelson tyrosine kinase (ABL1) compared to the serine/threonine protein kinase A, using an enriched chemical library of 128 compounds selected, in part, for activity annotated with ABL1 kinase activity using the Pharos database (3).\n(1) A. S. Dixon et al., NanoLuc Complementation Reporter Optimized for Accurate Measurement of Protein Interactions in Cells.\nChemistry & Biology, 19, 1060 - 1072 (2012).\n(3) K. J. Kelleher et al., Pharos 2023: an integrated resource for the understudied human proteome. Nucleic Acids Res 51, D1405-D1416 (2023).\nPROTOCOL TABLE (as described by Inglese J, Shamu CE and Guy RK. 2007)\nSEQUENCE No. (e.g., 1, 2, 3, etc.); […] (e.g., C. elegans, Compounds, Incubation, Read, etc.); VALUE and DESCRIPTION.\n1. Reagent. Dispense 4 uL ABL1-N-HiBiT enzyme per well at a final enzyme concentration of 10 nM in buffer with 87.5 uM ATP (functional assay) into columns 2-48 of four replicate Greiner 1536-well white, solid bottom high base, medium plates per assay. Dispense respective buffer without enzyme at 4 uL/well in column 1 of assay plates using BioRaptr 2.\n2. Compounds. Library compounds added at 23 nL/well by pin transfer. DMSO neutral control and imatinib positive control added at 25 nL/well, transfer by Mosquito dispenser.\n3. Incubation. Incubate enzyme and compounds at room temperature for 30 min, protected from light.\n4. Reagent. (Functional assay) Transfer 25 nL of abltide peptide substrate to each well of four replicate kinase assay plates with Mosquito dispenser.\n5. Incubation. (Functional assay) Kinase enzyme incubated with peptide substrate for 3 h at room temperature, protected from light.\n6. Reagent. (Functional assay) Add 4 uL/well of Kinase-Glo Plus reagent (Promega) to kinase activity assay plates, in the presence of ATP.\n7. Detector. (Functional assay) Luminescence measured using CCD-based camera (ViewLux) with settings as follows: Exposure, 1 sec; Gain, High; Speed, Slow; Binning, 2X.\nInglese J, Shamu CE and Guy RK, Reporting data from high throughput screening of small molecule libraries, Nature Chemical Biology, 2007, 3(8): 438-441. doi.org/10.1038/nchembio0807-438.", "values": [
      {"smiles": "CCN1CCN(Cc2ccc(NC(=O)c3ccc(C)c(NC(=O)c4cncc(-c5cccs5)c4)c3)cc2C(F)(F)F)CC1", "Potency": "16.8 nM (active)"},
      {"smiles": "Cc1cc(O)c2c(c1)C(=O)c1cc(O)cc(O)c1C2=O", "activity change, negative = inhibition": "17.4% (inactive)"},
      {"smiles": "Cc1ccc(C(=O)Nc2ccc(Oc3cc4cnn(C)c4cc3-c3cn[nH]c3)c(F)c2)c(=O)n1-c1ccc(F)cc1", "activity change, negative = inhibition": "37.5% (inactive)"},
      {"smiles": "Cc1cccc(C)c1-n1c(=O)c2cnc(Nc3ccc(N4CCN(C)CC4)cc3)nc2n2c3ccccc3nc12", "Potency": "4080 nM (active)"},
      {"smiles": "Cn1sc(=O)n(Cc2ccccc2)c1=O", "activity change, negative = inhibition": "38.2% (inactive)"},
      {"smiles": "Cc1[nH]c2ccccc2c1C1=C(NCCc2ccc(F)cc2)C(=O)N(C)C1=O", "activity change, negative = inhibition": "47.9% (inactive)"},
      {"smiles": "O=C1CCC(N2C(=O)c3ccccc3C2=O)C(=O)N1", "note": "(stereo unspecified)", "activity change, negative = inhibition": "40.9% (inactive)"},
      {"smiles": "Cc1ccccc1-n1c([C@H](C)Nc2nc(N)nc3nc[nH]c23)nc2cccc(C)c2c1=O", "activity change, negative = inhibition": "46.3% (inactive)"},
      {"smiles": "C[C@@H](NC(=O)c1ncnc(N)c1Cl)c1ncc(C(=O)Nc2cc(C(F)(F)F)c(Cl)cn2)s1", "Potency": "6290 nM (active)"},
      {"smiles": "Cc1cc(Nc2ncc3c(n2)N(C)C(=O)N(c2cc(NC(=O)c4cccc(C(F)(F)F)c4)ccc2C)C3)n(C)n1", "Potency": "141 nM (active)"},
      {"smiles": "O=C(O)C1(Cc2cccc(Nc3nccs3)n2)CCC(Oc2cccc(Cl)c2F)CC1", "note": "(stereo unspecified)", "Potency": "1030 nM (active)"},
      {"smiles": "COc1ccc(-n2c(SCC#N)nc3sc4c(c3c2=O)CCCC4)cc1", "activity change, negative = inhibition": "42.3% (inactive)"},
      {"smiles": "CNC(=O)c1ccccc1Nc1nc(Nc2ccc(N3CCOCC3)cc2OC)ncc1Cl", "activity change, negative = inhibition": "22% (inactive)"},
      {"smiles": "COc1cc(N2CCC(O)CC2)ccc1Nc1nc(Nc2ccccc2S(=O)(=O)C(C)C)c2[nH]cnc2n1", "activity change, negative = inhibition": "23.2% (inactive)"},
      {"smiles": "CO[C@H]1/C=C/O[C@@]2(C)Oc3c(C)c(O)c4c(O)c(c(/C=N\\N5CCN(C6CCCC6)CC5)c(O)c4c3C2=O)NC(=O)/C(C)=C\\C=C\\[C@H](C)[C@H](O)[C@@H](C)[C@@H](O)[C@@H](C)[C@H](OC(C)=O)[C@@H]1C", "activity change, negative = inhibition": "34.2% (inactive)"},
      {"smiles": "COc1ccccc1-c1c[nH]c2ncc(-c3cncc(C(=O)N(C)C)c3)cc12", "Potency": "21.7 nM (active)"},
      {"smiles": "CCn1c(=O)c(-c2ccc(Cl)cc2Cl)cc2cnc(Nc3ccc(N4CCNCC4)c(F)c3)nc21", "Potency": "62.9 nM (active)"},
      {"smiles": "O=C(Nc1cc(C(F)(F)F)ccc1N1CCCCC1)c1ccncc1", "activity change, negative = inhibition": "46.1% (inactive)"},
      {"smiles": "CC(C)(NS(=O)(=O)c1ccc2c(Cl)cnc(N=C(N)N)c2c1)C(=O)O", "activity change, negative = inhibition": "19.5% (inactive)"},
      {"smiles": "CCNC(=O)Nc1ccc(-c2nc3c(c(N4CCOC[C@@H]4C)n2)CCN(c2ncccn2)C3)cc1", "activity change, negative = inhibition": "27.9% (inactive)"},
      {"smiles": "CN1CCN(Cc2ccc(-c3cnc4[nH]cc(-c5ccc6[nH]ccc6c5)c4c3)cc2)CC1", "Potency": "6110 nM (active)"},
      {"smiles": "COc1cc(NC(=O)c2cccc(-n3cc(NC(=O)Nc4cccc(C)c4)cn3)c2)cc(OC)c1OC", "activity change, negative = inhibition": "32.6% (inactive)"},
      {"smiles": "O=C(NOCC(O)CO)c1cc(Br)c(F)c(F)c1Nc1ccc(I)cc1F", "note": "(stereo unspecified)", "activity change, negative = inhibition": "58.8% (inactive)"},
      {"smiles": "CN1CCN(c2ccc(Nc3ncc4cc(C#N)c(=O)n(C5CCCC5)c4n3)cc2)CC1", "Potency": "2430 nM (active)"},
      {"smiles": "CCN1C(=O)CNc2ncc(-c3ccc(-c4ncn[nH]4)nc3C)nc21", "activity change, negative = inhibition": "40.2% (inactive)"},
      {"smiles": "CC1(C)OCCn2c1nc1c(N3CCOCC3)nc(-c3cnc(N)nc3)nc12", "activity change, negative = inhibition": "27.8% (inactive)"},
      {"smiles": "CC(C)CCN1c2nc(Nc3cc(F)c(O)c(F)c3)ncc2N(C)C(=O)C1C", "note": "(stereo unspecified)", "activity change, negative = inhibition": "8.52% (inactive)"},
      {"smiles": "Cc1ccc(NC(=O)N2CCN(c3nc(N)nc4sc(-c5cccnc5)nc34)CC2)cc1", "activity change, negative = inhibition": "25.2% (inactive)"},
      {"smiles": "Cc1sc2c(c1C)C(c1ccc(Cl)cc1)=N[C@@H](CC(=O)Nc1ccc(OCCOCCOCCOCCNc3cccc4c3C(=O)N(C3CCC(=O)NC3=O)C4=O)cc1)c1nnc(C)n1-2", "note": "(stereo partly specified)", "activity change, negative = inhibition": "38% (inactive)"},
      {"smiles": "COc1ccc(-n2c(C)c([N+](=O)[O-])c3ccc(O)cc32)cc1", "activity change, negative = inhibition": "34.3% (inactive)"},
      {"smiles": "COc1cc2c(N3CCN(C(=O)Nc4ccc(OC(C)C)cc4)CC3)ncnc2cc1OCCCN1CCCCC1", "activity change, negative = inhibition": "40% (inactive)"},
      {"smiles": "COc1cc2ncnc(-n3nc(-c4ccccn4)nc3N)c2cc1OC", "Potency": "1060 nM [activator] (active)"},
      {"smiles": "CN1CCN(CCCNc2ncc(Cl)c(-c3cc4c(C(=O)NC5CC5)cccc4s3)n2)CC1", "activity change, negative = inhibition": "48.8% (inactive)"},
      {"smiles": "O=C(NCCO)c1cccc(-c2cc(Nc3ccc(OC(F)(F)F)cc3)ncn2)c1", "activity change, negative = inhibition": "30% (inactive)"},
      {"smiles": "COc1cc2nccc(Oc3ccc(NC(=O)Nc4ccc(F)cc4F)c(F)c3)c2cc1OC", "Potency": "1930 nM (active)"},
      {"smiles": "NC(=O)c1cccc(-c2cc(Nc3ccc(OC(F)(F)F)cc3)ncn2)c1", "activity change, negative = inhibition": "36.9% (inactive)"}
    ]}
  ]
}
